# Reference: the supplement of paper PMC10338343
# ± gives the standard deviation.
# How the values were obtained:
# [1] = tested on: MILI (PIWIL2) piRISC loaded with L1MC piRNA (26 nt); assay: pre-steady-state target cleavage rate (min^-1); guide: L1MC piRNA 5'p-UAACUAAAUACUAUGCAAGCUGUAGG; higher = faster piRNA-guided slicing of the target
# Method in brief: (§1)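 Using HEPES–potassium acetate buffer at 33 °C, 1 nM active affinity-purified piRISC with a single synthetic guide was mixed with 0.1 nM transcribed, DNA-blocked target RNA library for 0–8 or 0–960 min, with or without 500 nM GTSF1 partner protein. Uncleaved targets were sequenced and normalised to depth and to weakly complementary targets, and three trials were pooled with k3 capped at 0.0001 min^-1. A burst-and-steady-state fit gave the pre-steady-state cleavage rate.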
# [2] = tested on: EfPiwi piRISC loaded with L1MC piRNA (26 nt); assay: pre-steady-state target cleavage rate (min^-1); auxiliary factor: 500 nM Ephydatia muelleri Gtsf1; guide: L1MC piRNA 5'p-UAACUAAAUACUAUGCAAGCUGUAGG; MIWI and MILI are mouse PIWI proteins and EfPiwi is from a freshwater sponge; tags in brackets are library labels; higher = faster piRNA-guided slicing of the target
# Method in brief: as §1
# [3] = auxiliary factor: 500 nM mouse GTSF1
Sequence,"pre-steady-state target cleavage rate [1, 3]",pre-steady-state target cleavage rate [2],pre-steady-state target cleavage rate ([1]; auxiliary factor: none (no GTSF1))
UCCUCCUACAGCUUGCAUAGUAAAAUCAAA,0.0893 ± 0.023,0.0042 ± 0.0034,–
UCCUCCUACAGCUAGCAUAGUAUUUUGUUA,0.151 ± 0.019,0.0077 ± 0.0035,–
UCCUCCUACAGGUUGCAUAGAAUUUAGUUA,0.0405 ± 0.0092,0.0062 ± 0.0014,–
UCCUGGAACAGCUUGCACUAGUAUUUAGUUA,0.0388 ± 0.0091,0.00312 ± 0.0026,–
UCCUGCUUGUGCUUGCAUAGUAUUUAGAAA,0.0115 ± 0.0056,0.00373 ± 0.0022,–
UCCUGGUACACCUUGCAUAGUAUUAAGUUA,0.218 ± 0.066,0.00356 ± 0.0032,–
UCCUGCUACACCUUGCAUAGUAUUUAGAUA,0.112 ± 0.032,0.00254 ± 0.0016,–
UCCUGGAACAGCUUGCAUAGUAUUUUGAUA,0.0833 ± 0.019,0.00265 ± 0.0024,–
UCCUCCUAGAGCUUGCAUACUAUUUAGUUA,0.101 ± 0.018,0.00855 ± 0.0026,–
UCCUGGUACAGCUUGCAUAGUAAAUAGUUA,0.238 ± 0.038,0.00642 ± 0.0025,–
UCCUGGAUGAGCUUGCAUAGUAUUUACUAA,0.00674 ± 0.0044,0.00198 ± 0.002,–
UCCUGCUACAGCAUCCAUAGUAUUUAGUUA,0.195 ± 0.047,0.00233 ± 0.0017,–
UCCUGGAUCACCUUGCAUAGUAUUUAGUAA,0.247 ± 0.038,0.00344 ± 0.0031,–
UCCUGGAUGUGCAAGCAUAGUAUUUAGAAA,0.0135 ± 0.0052,0.00423 ± 0.0039,–
UCCUGCUACAGCUUGCAUACUAAUUAGUUA,0.0334 ± 0.0091,0.00252 ± 0.0014,–
UCCUGGAACAGGAUGCAUAGUAUUUACAAA,0.0486 ± 0.017,0.00226 ± 0.0018,–
UCCUCCUACAGCUUGCAUAGUAAAAAGUUA,0.0965 ± 0.016,0.00301 ± 0.0021,–
UCCUGGAUGAGCUUGCAUAGUAAUUAGAUA,0.0197 ± 0.0088,0.00341 ± 0.0028,–
UCCUCCUACAGCUUGCUUAGUAUUUUCAAA,0.0605 ± 0.014,0.00322 ± 0.003,–
UCCUGGAUGUGCUUGCAUAGUAUGUAGUUA,0.134 ± 0.026,0.00399 ± 0.0022,–
UCCUCCUACAGCUUGCAUACUAUUUAGAAA,0.136 ± 0.043,0.00366 ± 0.0019,–
UCCUGGAACAGCUUGGAUAGUAUUAAGUUA,0.186 ± 0.033,0.00405 ± 0.0034,–
UCCUGGAUGAGCUUGCAUAGUAUUUAGUCA,0.172 ± 0.015,0.00793 ± 0.0032,–
UCCUGGAUCAGCUUGCAUAGUAUUUAAUUA,0.0429 ± 0.0097,0.00916 ± 0.0034,–
UCCUGCUACAGCUUGCAUAGUAAUUACUUA,0.057 ± 0.017,0.0026 ± 0.0026,–
UCCUCCUACAGCUUGCAUAGUAUGUAGUUA,0.041 ± 0.015,0.00354 ± 0.0013,–
UCCUCCUUGAGCUUGCAUAGUAUUUUCAAA,0.0637 ± 0.016,0.00265 ± 0.0021,–

Sequence,"pre-steady-state target cleavage rate [1, 3]",pre-steady-state target cleavage rate [2],pre-steady-state target cleavage rate ([1]; auxiliary factor: none (no GTSF1))
UCCUCCUACAGCUUGCAUAGAAUUUUGUUA,0.0525 ± 0.013,0.00325 ± 0.0016,–
UCCUGGAUGUCCUUGCAUAGUAUUAUAGUUA,0.122 ± 0.019,0.00424 ± 0.0041,–
UCCUCGUACAGCUUCCAUAGUAUUUAGUUA,0.0687 ± 0.018,0.00339 ± 0.0014,–
UCCUGGAACAGCUUGCUUAGUAUUAAGUUA,0.179 ± 0.026,0.00237 ± 0.002,–
UCCUGGAUGUGCUUCCAUAGUAUUUAGUAA,0.0304 ± 0.012,0.00486 ± 0.003,–
UCCUCCUAGAGCUUGCAUAGUAUUAAGUUA,0.279 ± 0.035,0.00604 ± 0.0026,–
UCCUGGAUGAGCUUGCAUAGUAUUUAGAUUA,0.165 ± 0.048,0.00336 ± 0.002,–
UCCUGCUUCAGCUUGCAUAGAAUUUAGUUA,0.0587 ± 0.011,0.00544 ± 0.0015,–
UCCUGGAUGAGCUUGCAUAGUAUUUAUUUA,0.0843 ± 0.024,0.00435 ± 0.0029,–
UCCUGCUUGAGCUUGCAUAGUAUUUACAAA,0.0564 ± 0.017,0.00279 ± 0.0023,–
UCCUCCUACUGCUUGCAUAGUAUUUACAAA,0.0424 ± 0.011,0.0028 ± 0.0021,–
UCCUGCUAGAGCUUGCAUAGUAUUUAGAUA,0.117 ± 0.015,0.00536 ± 0.0018,–
UCCUGCUACAGCUUGCAUAGUAUUUUCAAA,0.137 ± 0.041,0.00277 ± 0.0021,–
UCCUGGAUGAGCUUGCAUAAUAUUUAGUUA,0.266 ± 0.035,0.00543 ± 0.0021,–
UCCUCCUACAGCUUGCAUAGUUAUUAGAAA,0.0109 ± 0.0053,0.00348 ± 0.0028,–
UCCUCCUACAGCUAGCAUAGUAUUUAGAAA,0.113 ± 0.021,0.00378 ± 0.0016,–
UCCUGGAACAGCUUGCAUUGUAUUUAGAUA,0.149 ± 0.019,0.00313 ± 0.0017,–
UCCUGCUACAGCUUGCAUAGUUUUAGUUA,0.0113 ± 0.0045,0.00248 ± 0.0013,–
UCCUGGAUGUCCUUGCAUAGUAUUUAGAUUA,0.101 ± 0.022,0.00316 ± 0.003,–
UCCUGGAUCAGCUUGCAUAGUAAUUACUUA,0.0264 ± 0.0065,0.00233 ± 0.0022,–
UCCUCCUACAGCUUGCAUAGUAUAAAGAAA,0.0951 ± 0.023,0.00289 ± 0.0018,–
UCCUGCUACAGCUUGCAUACUAUUUAGUAA,0.0862 ± 0.018,0.00476 ± 0.0026,–
UCCUCCUACACCUUGCAUAGUUUUUAGUUA,0.0414 ± 0.012,0.00443 ± 0.002,–
UCCUGGUACUGCUUGCAUAGUAUUUAGUAA,0.0986 ± 0.018,0.00428 ± 0.0018,–
UCCUGCUACAGCUUGCAUACAAUUUAGUUA,–,0.00307 ± 0.0028,0.00287 ± 0.0025
UCCUGGUACAGCUUGCAUAGUAUUUACAUA,0.0411 ± 0.014,0.0038 ± 0.0029,–
UCCUGCUACAGCUUGCAUAGUAUUUACAUA,0.157 ± 0.041,0.0023 ± 0.0023,–

Sequence,"pre-steady-state target cleavage rate [1, 3]",pre-steady-state target cleavage rate [2],pre-steady-state target cleavage rate ([1]; auxiliary factor: none (no GTSF1))
UCCUGGAUGAGCUUGCAUAGUAUUUAGAAA,0.119 ± 0.03,0.00648 ± 0.0025,–
UCCUGGUACAGCUUGCAUAGUAUUUUGUAA,0.03 ± 0.0099,0.00379 ± 0.0027,–
UCCUGGAUCAGCUUGCAUAGGAUUUAGUUA,0.0049 ± 0.0037,0.0025 ± 0.0024,–
UCCUGGAACACCUUGCAUAGUAUUUUGUUA,0.14 ± 0.035,0.00343 ± 0.0029,–
UCCUGGAACAGCUUGCAUAGUAUUUCAGUUA,0.131 ± 0.028,0.00308 ± 0.0026,–
UCCUGGUACAGCUUGCAUAGUAAUUACAAA,0.021 ± 0.0095,0.00331 ± 0.0026,–
UCCUGGUAGUGCUUGCAUAGUAUUUAGAAA,0.0343 ± 0.013,0.00197 ± 0.0017,–
UCCUCCUACAGCUUGCAUAGUUUUUAGUAA,0.0743 ± 0.015,0.005 ± 0.0022,–
UCCUGCUACAGCUUGCAUAGUAUUUACUAA,0.112 ± 0.024,0.0025 ± 0.0024,–
UCCUGCUAGAGCUUGCAUACUAUUUAGUUA,0.0842 ± 0.018,0.00515 ± 0.0018,–
UCCUGGAUGUGCUUCCAAAGUAUUUAGUUA,0.0214 ± 0.0068,0.00463 ± 0.0046,–
UCCUCCUACAGCUUCCAUAGUAUUUAGUAA,0.0254 ± 0.011,0.0037 ± 0.0018,–
UCCUGGUACAGCUUGCAAAGUAUUUAGUAA,0.0794 ± 0.014,0.00304 ± 0.0024,–
UCCUGGAACAGCUUGCAUAGUUUUUAGAUA,0.0168 ± 0.0068,0.00205 ± 0.0016,–
UCCUGGAACAGCUUGCAUAGUAAUUAGAUA,0.0936 ± 0.022,0.00318 ± 0.0015,–
UCCUGGAACAGCUUGCAUAGUAUUUACAUA,0.0382 ± 0.014,0.00316 ± 0.0025,–
UCCUGGAUGUCCAUUGCAUAGUAUUUAGUUA,0.127 ± 0.032,0.00326 ± 0.0022,–
UCCUGGUACAGCUUGCAUACUAUUAAGUUA,0.0468 ± 0.016,0.00282 ± 0.0022,–
UCCUCCAACAGCUUGCAUAGUAUUUACUUA,0.122 ± 0.022,0.00475 ± 0.0037,–
UCCUGCUACAGCUUGCACUAGUAUUUAGUUA,0.0609 ± 0.015,0.00557 ± 0.0023,–
UCCUGGUUCAGCUUGCAUAGUAUUUAGAAA,0.114 ± 0.022,0.00471 ± 0.003,–
UCCUGGAUGUGCAUGCAUAGUAUUUAGAUA,0.146 ± 0.032,0.00317 ± 0.0024,–
UCCUGGAACACCUAGCAUAGUAUUUAGUUA,0.229 ± 0.032,0.00601 ± 0.0036,–
UCCUGGAUGUGCUUGUCAUAGUAUUUAGUUA,0.0294 ± 0.0075,0.00492 ± 0.0031,–
UCCUCCUACAGCUUGGAUAGUAUUUACUUA,0.0993 ± 0.024,0.00254 ± 0.0019,–
UCCUCCUACAGCUUGCAUAGUAUAUUCAAA,0.125 ± 0.025,0.00316 ± 0.0027,–
